A selection: hits, their analogues and other compounds. The true share with any hit is near 2.6%.
697 NFkB inh: lowers PMA/ionomycin-induced NF-kB signal in 697 B cells; actives 0.33% (n = 330,000); 697 B-cell NF-kB luciferase reporter, 16 h; inhibition, % at 4 µM; AID 435022; in the data active = inhibition above about 35%
Jurkat NFkB inh: inhibitors of the PMA/ionomycin-induced NF-kB reporter in Jurkat cells. AID 435003. PMA/ionomycin-induced NF-kB luciferase reporter, luminescence. actives 0.53% (n = 330,000). inhibition, % at 4 µM; in the data active = inhibition above about 50%
H9c2 TAG inh: inhibitors of triacylglycerol accumulation; AID 651582; H9c2 cells, Nile Red lipid (TAG) fluorescence; cells loaded with 200 µM oleic acid; actives 0.66% (n = 230,000); inhibition, % at 12.5 µM;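 active = pattern-corrected inhibition of lipid staining of at least 50% with the nuclear-stain viability signal not falling by more than 50%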
Cardio protect: protects H9c2 cardiomyocytes from peroxide injury. H2O2 injury protection, ATPLite, 2 h. protection from H2O2 cell death, % at 20 µM. AID 588492. actives 0.63% (n = 360,000);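 active = compounds giving at least 50% protection of heart cells from peroxide-induced death in the single-dose screen, raw or plate-pattern-corrected value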
NR2F2 inh: NR2F2 (human) inhibition, primary screen. inhibition, % at 8.6 µM. HEK293T NGFI-A luciferase reporter, luminescence. actives 0.7% (n = 370,000). AID 686940;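 active = inhibition above a per-plate cutoff, mean inhibition of test wells between control levels plus 3 SD, cut at about 38% in these data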;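 also: cells cotransfected with COUP-TFII expression vector driving the NGFI-A reporter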
Target sequence (P24468 whole entry, looked up): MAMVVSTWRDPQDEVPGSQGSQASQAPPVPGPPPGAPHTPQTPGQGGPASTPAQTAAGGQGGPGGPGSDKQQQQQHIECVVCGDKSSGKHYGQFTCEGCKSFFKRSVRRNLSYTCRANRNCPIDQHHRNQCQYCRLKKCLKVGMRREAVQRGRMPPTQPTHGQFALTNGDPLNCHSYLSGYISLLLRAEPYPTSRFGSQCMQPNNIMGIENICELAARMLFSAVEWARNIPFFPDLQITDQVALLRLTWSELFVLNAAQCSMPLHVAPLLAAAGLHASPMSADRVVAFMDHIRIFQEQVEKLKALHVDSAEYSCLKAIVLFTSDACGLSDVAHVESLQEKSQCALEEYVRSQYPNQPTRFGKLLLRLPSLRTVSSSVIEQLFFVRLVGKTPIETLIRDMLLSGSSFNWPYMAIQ
Gli-Sufu block: blocks Gli-Sufu signaling in a luciferase reporter; Sufu-KO-LIGHT fibroblasts, Gli luciferase reporter luminescence; inhibition, % at 5 µM; actives 0.74% (n = 340,000); AID 588413;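 active = inhibition above about 55%, limit read from the data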
Jurkat NFkB conf: lowers PMA/ionomycin-induced NF-kB signal in Jurkat cells | actives 27% (n = 2,700) | Jurkat NF-kB luciferase, 16 h | AID 435020 | shares compounds with Jurkat NFkB inh | inhibition, % at 4 µM;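 active = inhibition reaching about 45% at 4 µM in either replicate, limit read from the data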
697 NFkB conf: inhibitors of the PMA/ionomycin-induced NF-kB reporter in 697 B cells, retest. shares compounds with 697 NFkB inh. 697 B-cell NF-kB luciferase, 16 h. inhibition, % at 4 µM. actives 35% (n = 2,000); in the data active = inhibition mostly above about 28%, no sharp cut-off; inactive = mostly below about 22%
Gal4-VP16 ctr: inhibits VP16 reporter, flagging COUP-TFII antagonist hits; shares compounds with NR2F2 inh; HEK293 Gal4-VP16 luciferase reporter, luminescence; inhibition, % at 8.5 µM; actives 25% (n = 2,500); in the data active = inhibition above about 13%
NR2F2 inh conf: COUP-TFII (NR2F2) inhibition, confirmation assay; shares compounds with NR2F2 inh; HEK293 NGFI-A luciferase reporter, luminescence; inhibition, % at 8.5 µM; actives 45% (n = 2,500); AID 687008;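 active = mean inhibition over three repeats above a set limit taken from the earlier primary screen, cut at about 38% in these data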
A number is an active result; . = inactive; / = no result given.

SMILES | 697 NFkB inh | Jurkat NFkB inh | H9c2 TAG inh | Cardio protect | NR2F2 inh | Gli-Sufu block | 697 NFkB conf | others
C=C1C(=O)O[C@@H]2C[C@@H](C)[C@@H]3C=CC(=O)[C@@]3(C)[C@@H](OC(=O)CC(=O)O[C@H]3[C@@H]4C(=C)C(=O)O[C@@H]4C[C@@H](C)[C@@H]4C=CC(=O)[C@]43C)[C@H]12 | 103.8 | 93.1 | / | . | 97.9 | 93.2 | 101.0 | Jurkat NFkB conf=99.9;Gal4-VP16 ctr=96.4;NR2F2 inh conf=108.6
Cc1ccc(OC(=O)N(C)C[C@H]2OCc3cnnn3CCCC(=O)N([C@@H](C)CO)C[C@@H]2C)cc1 | / | / | / | / | . | / | /
C[C@@H]1O[C@@H](O[C@H]2C[C@@H](O)[C@]3(CO)[C@@H]4C(CC[C@]3(O)C2)[C@@]2(O)CC[C@H](C3COC(=O)C3)[C@@]2(C)C[C@H]4O)[C@H](O)[C@H](O)[C@H]1O (some centres not stated) | . | 95.0 | . | . | 63.9 | . | . | Jurkat NFkB conf=67.0;Gal4-VP16 ctr=13.6;NR2F2 inh conf=57.7
C=CCn1c(O)c(C(C)=NCCC(c2ccccc2)c2ccccc2)c(=O)[nH]c1=O | . | . | / | . | . | . | /
CC(C)c1oc(=O)cc2c1[C@@H](O)[C@H]1OC(=O)[C@@]3(C)C[C@@H](O)[C@@H](O)[C@@]2(C)C13 (some centres not stated) | . | 90.1 | . | . | 40.9 | . | . | Jurkat NFkB conf=90.5;Gal4-VP16 ctr=.;NR2F2 inh conf=.
CC1CCC[C@H](O)CCCCCc2cc(O)cc(O)c2C(=O)O1 (some centres not stated) | . | . | . | . | . | . | /
O=c1[nH]c(O)c(/C=C2/C=CC(c3cc(Cl)ccc3Cl)=N2)c(=O)[nH]1 | 36.0 | . | . | . | . | . | .
C[C@]12CC[C@H]3C(CCC4(O)CC(O)CC[C@]34C=O)C1=CC[C@H]2c1ccc(=O)oc1 (some centres not stated) | . | . | / | . | . | . | .
C/C(=C\c1ccc(N(C)C)cc1)[N+](=O)[O-] | 38.1 | . | / | . | . | . | .
CC1CN(c2ccc([N+](=O)[O-])c3cccnc23)CC(C)N1 (configuration not stated) | . | . | . | . | . | . | .
O=C(NCCN1CCC2(CC1)C(=O)NCN2c1ccccc1)c1ccc(F)cc1 | / | / | / | / | . | / | /
C=CCn1c(O)c(C(C)=NC(C)c2ccccc2)c(=O)[nH]c1=O (configuration not stated) | 41.1 | . | . | . | . | . | 30.1
CC(C)c1oc(=O)cc2c1[C@@H](O)[C@H]1OC(=O)[C@@]3(C)CC[C@@H](O)[C@@]2(C)C13 (some centres not stated) | . | 72.1 | / | . | 42.2 | . | / | Jurkat NFkB conf=59.9;Gal4-VP16 ctr=.;NR2F2 inh conf=.
CC(=O)C1=C(C)OC2=C(C(=O)CCC2)[C@@]12C(=O)N(C)c1ccccc12 | / | / | / | / | . | / | /
O=S(=O)(c1ccc(Cl)cc1)N1Cc2ccc(Br)cc2-n2nncc2C1 | / | / | / | / | . | / | /
COC1CC=C2CCN3CCC4=C(CC(=O)OC4)C23C1 (configuration not stated) | / | / | / | / | . | / | /
C[C@H]1CC[C@@H]2[C@@H](C)[C@H]3[C@H](C[C@H]4[C@@H]5CC=C6C[C@@H](O[C@@H]7O[C@H](CO)[C@H](O)[C@H](O[C@@H]8O[C@H](CO)[C@@H](O)[C@H](O)[C@H]8O)[C@H]7O[C@@H]7O[C@@H](C)[C@H](O)[C@@H](O)[C@H]7O)CC[C@]6(C)[C@H]5CC[C@]34C)N2C1 | . | . | / | . | . | . | /
C[C@]12CC[C@H](O)C[C@H]1CC[C@@H]1[C@@H]2C[C@@H](O)[C@]2(C)[C@@H](C3=CC(=O)OC3)CC[C@]12O | . | 97.6 | . | . | 80.7 | . | . | Jurkat NFkB conf=74.1;Gal4-VP16 ctr=29.3;NR2F2 inh conf=58.5
CN1CC[C@@H]2CN[C@H](c3ccccc3)C[C@@H]21 | / | / | / | / | . | / | /
CC1CCC/C=C/C2CC(O)CC2C(O)/C=C/C(=O)O1 (configuration not stated) | 69.5 | 97.0 | . | . | 59.3 | 87.6 | 80.2 | Jurkat NFkB conf=.;Gal4-VP16 ctr=.;NR2F2 inh conf=.
Cc1nc2cc(-c3ccccc3)nn2c(C)c1CCC(=O)N1CCC2(CC1)OCCO2 | 42.7 | . | / | . | . | . | 45.6
O=C(c1ccccc1)N1Cc2cc(Br)ccc2-n2nncc2C1 | / | / | / | / | . | / | /
CNC(=O)Oc1cccc(-c2cn3cc(Cl)ccc3n2)c1 | . | . | / | . | . | . | .
CN(C)c1ccc(/C=C/[N+](=O)[O-])cc1 | . | . | . | . | . | . | /
CC12CC[C@H]3[C@@H](CCC4(O)C[C@H](O)CCC34/C=N/NC(=O)Cc3ccccc3)C1(O)CCC2C1=CC(=O)OC1 (some centres not stated) | . | . | . | . | . | . | /
SMILES | 697 NFkB inh | Jurkat NFkB inh | H9c2 TAG inh | Cardio protect | NR2F2 inh | Gli-Sufu block | 697 NFkB conf | others
NC(=O)c1cn(C2OC(CO)C(O)C2O)c2ncnc(N)c12 (configuration not stated) | 103.7 | 99.8 | . | . | 72.3 | 86.7 | 105.6 | Jurkat NFkB conf=97.0;Gal4-VP16 ctr=55.6;NR2F2 inh conf=86.0
C=C1C(=O)[C@@]23C[C@H]4[C@@H]5[C@@]6(C)CCC[C@@]57[C@@H]2[C@@H](O)[C@@H]1C[C@H]3[C@H]7N4C6 | 44.2 | . | / | . | . | . | 37.4
C[C@H]1CCC[C@@H](O)CCC/C=C/c2cc(O)cc(O)c2C(=O)O1 | 42.7 | . | / | . | . | . | .
C[C@]12CC[C@H](O)C[C@H]1CC[C@@H]1[C@@H]2CC[C@]2(C)[C@@H](C3=CC(=O)OC3)CC[C@]12O | . | 101.1 | . | . | 77.0 | . | / | Jurkat NFkB conf=91.4;Gal4-VP16 ctr=46.6;NR2F2 inh conf=73.5
N#CCCC#N | / | / | / | / | . | / | /
CNC(=O)Oc1ccc(-c2cn3cc(C)ccc3n2)cc1 | . | . | / | . | . | . | /
CC(C)S(=O)(=O)N1Cc2ccc(Br)cc2-n2nncc2C1 | / | / | / | / | . | / | /
CNC(=O)Nc1ccc(C(=O)N/N=C\C23CC[C@@H](O)CC2(O)CC[C@@H]2[C@@H]3CCC3(C)C(C4=CC(=O)OC4)CCC23O)cc1 (some centres not stated) | . | . | . | . | . | . | /
Cc1cc(OCC(=O)N2CCC(C(N)=O)CC2)c2c3c(c(=O)oc2c1)CCCC3 | 41.6 | . | / | . | . | . | 29.7
COC(=O)C1CC(OC(C)=O)C(=O)[C@H]2C1(C)CC[C@H]1C(=O)OC(c3ccoc3)CC12C (some centres not stated) | / | / | / | / | . | / | /

From PubChem BioAssay
